# Values joined by “and” are separate entries in the source; they are usually repeats but may differ in a detail not shown here. Equal entries are not always repeated. In all, about 6,400 compounds went through this assay and about 610 (9.5%) were called active. Cut-off read from the data, not from the text of the source: active = activity change below about -70%; inconclusive = no clear call, values can overlap the other calls; inactive = above that. The list comes from a sample in which actives are over-represented; it also holds similar structures and randomly drawn compounds.
# Assay: T. gondii ME49Luc in HeLa cells, luciferase assay, 72 h, no IFN-y (AID 1259421)
# Conditions: hits give low values, concentration not given here
row,Structure (SMILES),"activity change, negative = inhibition"
1,CN[C@H](CNC(=O)N1CCC[C@@H]([C@@H](OCCNC(=O)OC)c2cccc(Cl)c2)C1)C[C@H]1CCCOC1,7.28% (inactive)
2,COc1ccc(-c2cc(=O)c3c(O)cc(O[C@@H]4O[C@H](CO[C@H]5O[C@H](C)[C@@H](O)[C@H](O)[C@@H]5O)[C@@H](O)[C@H](O)[C@H]4O)cc3o2)cc1O,14.7% (inactive)
3,CC(C)c1ccc(C(=O)NCCOc2ccc(C(=O)O)cc2)cc1,52.4% (inactive)
4,C[C@@]1(C(=O)Nc2ccc(F)nc2)CCCN1c1nc(Nc2cc(C3CC3)[nH]n2)c2cccn2n1,-54.4% (inactive)
5,COCC(=O)NC/C=C/c1ccc2ncnc(Nc3ccc(Oc4ccc(C)nc4)c(C)c3)c2c1,-85.5% (active)
6,O=C(NOCC(O)CO)c1cc(Br)c(F)c(F)c1Nc1ccc(I)cc1F (stereo not drawn),8.99% (inactive)
7,N#C/C(=C(/N)Sc1ccc(N)cc1)c1ccccc1C(F)(F)F,7.26% (inactive)
8,COc1cc2c(cc1-c1c(C)noc1C)ncc1[nH]c(=O)n([C@H](C)c3ccccn3)c12,-91.9% (active)
9,CC(C)[C@H]1c2ccc(F)cc2CC[C@@]1(CCN(C)CCCc1nc2ccccc2[nH]1)OC(=O)C1CC1,-84% (active) and -73.8% (active)
10,CCCCCCCCO,2.72% (inactive)
11,CNCCCCOc1ccccc1Cc1ccccc1,17.6% (inactive) and 22% (inactive)
12,COc1cc(OC)cc(OC)c1,10% (inactive)
13,NC(=O)N1C(=O)C(C(=O)c2cccs2)c2cc(Cl)ccc21 (stereo not drawn),8.36% (inactive) and 15.7% (inactive)
14,CCOC(=O)[C@H](CCc1ccccc1)N[C@H](C)C(=O)N1C2CCCCC2C[C@H]1C(=O)O (stereo partly drawn),14.3% (inactive) and 13.5% (inactive)
15,CN(C)CCCCC(=O)Nc1ccc(NC(=S)NC(=O)c2ccc(C(C)(C)C)cc2)cc1,78.2% (inactive)
16,CC(=O)NC(C(=O)O)C(C)(C)S[NH2+][O-] (stereo not drawn),16% (inactive)
17,OC[C@@]1(O)OC[C@@H](O)[C@@H](O)[C@@H]1O,7.13% (inactive)
18,COc1cc(/C=C2\CCCN([C@@H](C)c3ccc(F)cc3)C2=O)ccc1-n1cnc(C)c1,-5.26% (inactive)
19,Cc1c(N)cccc1Cn1ccc(OCCc2cccs2)cc1=O,1.77% (inactive)

row,Structure (SMILES),"activity change, negative = inhibition"
1,CCOc1ccc2nc(SCCN3CCOCC3)[nH]c2c1,17.7% (inactive)
2,Cn1cc(-c2cnc3ccc4ccc(CS(=O)(=O)NCc5ccccn5)cc4c(=O)c3c2)cn1,-4.03% (inactive)
3,Cc1nnc(-c2ccc3occ(-c4ccc(S(C)=O)cc4)c3c2)o1 (stereo not drawn),1.22% (inactive)
4,NC(=S)N=Nc1ccc(NN=C(N)N)cc1,5.33% (inactive)
5,CC(CCC(=O)NCC(=O)O)C1CCC2C3CCC4CC(O)CCC4(C)C3CC(O)C12C (stereo not drawn),-5.76% (inactive)
6,CCCCCCCCCCCCCC[C@@H](O)[C@@H](O)[C@@H](N)CO,24.8% (inactive)
7,CCN(CC)CC1CCCCN1CC(=O)N1c2ccccc2C(=O)Nc2cccnc21 (stereo not drawn),5.74% (inactive) and 8.21% (inactive)
8,O=[N+]([O-])c1cn2c(n1)OC[C@@H](OCc1ccc(OC(F)(F)F)cc1)C2,-78.6% (active)
9,CC(=O)O[C@]1(C(C)=O)CCC2C3C[C@H](C)C4=CC(=O)CC[C@]4(C)C3CC[C@@]21C (stereo partly drawn),15% (inactive)
10,COc1ccc(/C=C/C(=O)c2ccc(O)cc2O)cc1,82.9% (inactive)
11,CCN1/C(=C/C(C)=O)Sc2ccc(OC)cc21,21% (inactive)
12,O=C(O)CCc1nc2ccccc2[nH]1,7.52% (inactive) and 21.6% (inactive)
13,COc1ccc(C[C@H](N)C(=O)N[C@@H]2[C@@H](CO)OC(n3cnc4c(N(C)C)ncnc43)[C@@H]2O)cc1 (stereo partly drawn),-80.4% (active) and -91% (active)
14,O=C(O)Cc1ccc2c(c1)C(=O)c1ccccc1CO2,19.3% (inactive)
15,OC[C@H]1O[C@H](O)C[C@@H](O)[C@@H]1O,-36.7% (inactive)
16,N[C@@H]1CCN(O)C1=O,15% (inactive)
17,CC(C)(C)NC(=O)N[C@H](C(=O)N1C[C@H]2[C@@H]([C@H]1C(=O)NC(CC1CCC1)C(=O)C(N)=O)C2(C)C)C(C)(C)C (stereo partly drawn),0.503% (inactive)
18,CC(=O)Oc1cc2c(c(C)c1OC(C)=O)CC=C1[C@@]2(C)CC[C@@]2(C)C3C[C@](C)(C(=O)O)CC[C@]3(C)CC[C@]12C (stereo partly drawn),-93.4% (active)
19,Cc1[nH]c2ccccc2c1CCNCc1ccc(/C=C/C(=O)NO)cc1,-73.2% (active) and -76.5% (active)

# From PubChem BioAssay AID1259421 (Broad Institute, 2018)
